Source: PubChem
This is a sample that favours compounds with a hit; in the whole collection about 6.8% have one here.
Spn DPM-DC inh: blocks S. pneumoniae diphosphomevalonate decarboxylase. purified DPM-DC, PK/LDH coupled NADH fluorescence. calls only at 10 µM. 0.49% of 65,000 active. AID 556;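 active = the 320 compounds with the highest percent inhibition in the single-dose primary screen, excluding strongly autofluorescent ones, cut at about 32% in these data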;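 note: kinetic rate of NADH fluorescence loss reporting ADP formed by the decarboxylase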
MK inhibit: blocks S. pneumoniae mevalonate kinase. purified MK, PK/LDH-coupled NADH absorbance 340 nm. inhibition, % at 10 µM. 0.48% of 65,000 active. AID 555;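 active = ranked among the strongest by inhibition in the single 10 µM screen, a fixed top-ranked set picked for dose follow-up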
NADH coupling: inhibitors of enzymes used to reach an NAD/NADH endpoint; coupled PK/LDH NADH assays, four targets; AID 774; 0.02% of 65,000 active; IC50, µM (doses to about 10 µM);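 active = single-dose screening hits from any of four coupled enzyme assays that gave an IC50 when retested across doses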;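 note: the DPM-DC format reads NADH fluorescence rather than 340 nm absorbance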
Autofluor 339: intrinsic fluorescence of library compounds, ex339/em460 – biochemical, MLSMR library, data from DPM-DC assay, artefact control, profiling panel; compound autofluorescence, ex339/em460 nm, NADH buffer; stronger effect = higher value; 1 = no-compound wells, NADH background; fluorescence fold increase at 10 µM; 5.5% of 65,000 active;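 active = at 10 µM, mean starting fluorescence two-fold or more over control wells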;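 note: signal is the first read of a kinetic run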
Spn PMK inh: blocks S. pneumoniae phosphomevalonate kinase. purified PMK, PK/LDH-coupled NADH absorbance 340 nm. inhibition, % at 10 µM. 0.49% of 65,000 active. AID 539;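 active = top-ranked compounds by inhibition in the single 10 µM screen, taking a fixed number of the strongest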
Abs 340nm: compounds absorbing at 340 nm | compound absorbance at 340 nm, fold over control | 65,000 tested, under 10 active | AID 708 | fold change at 10 µM;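 active = at 10 µM dose, initial 340 nm absorbance at least 2 fold that of control wells; inactive = change under 2 fold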;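 note: initial absorbance extrapolated from kinetic A340 decline of NADH oxidation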
Hits are given with their value; n = inactive; x = no result shown; + = active, no number; [ ] = another dose, or the depositor's remark.

SMILES | Spn DPM-DC inh | MK inhibit | NADH coupling | Autofluor 339 | Spn PMK inh | Abs 340nm
COc1ccc(-c2nc(C#N)c(NC(C)c3ccccc3)o2)cc1OC (centres undefined) | x | n | n | 3.9 | n | n
Cc1ccc(-c2nn3c(C)nnc3s2)cc1NCc1c(F)cccc1Cl | n | n | n | 2.3 | n | n
O=C(CCSc1nc(-c2ccc3c(c2)OCO3)cc(C(F)(F)F)n1)NCc1ccco1 | x | n | n | 2.2 | 28 | n
CCOC(=O)c1[nH]c2ccc(OC)cc2c1NC(=O)CN1CCC2(CC1)OCCO2 | x | n | n | 3.9 | n | n
c1ccc(-n2nnnc2SCc2cn3cccnc3n2)cc1 | x | n | n | 5 | n | n
COc1ccccc1-c1coc2c(CN3CCN(C)CC3)c(O)ccc2c1=O | x | n | n | 2.2 | n | n
O=C(COc1nnc2ccccn12)N1CCN(S(=O)(=O)c2ccccc2)CC1 | x | n | n | 3.42 | n | n
NC(=O)c1cnn2c(C(F)(F)F)cc(-c3ccccc3)nc12 | n | n | n | 2.1 | n | n
COc1cc2c(cc1OC)CN(Cc1ccc(OC)c(C)c1OC)CC2 | n | 46 | n | n | n | n
CC(C)(NC(=O)N1CCCC1)c1cccc(C(C)(C)NC(=O)N2CCCC2)c1 | n | n | n | n | n | n
O=C(CSc1nnc(-c2csc3c2CCCC3)o1)Nc1ccccc1 | n | n | n | n | n | n
O=c1c2ccccc2sn1-c1ccc(S(=O)(=O)N2CCCC2)cc1 | + | 100 | n | n | n | n
CSc1ccc(Cl)c(C(=O)OCC(=O)N2CCOCC2)c1 | n | n | n | n | n | n
O=C(CSc1nnc(C2CCCCC2)n1Cc1ccccc1)NCc1ccco1 | n | n | n | n | n | n
CN(C(=O)C1CCOC1)c1nnc(-c2ccccn2)s1 (centres undefined) | n | n | n | n | n | n
CCOc1ccc2nc(C(C)O)[nH]c2c1 (centres undefined) | n | n | n | n | n | n
Cc1nn(-c2ccccn2)c2c1-c1nc(N)ncc1CC2 | x | n | n | 3.6 | n | n
Cc1ccc(CN2CC34C=CC(O3)C(C(=O)NCc3ccc5c(c3)OCO5)C4C2=O)cc1 (centres undefined) | n | n | n | n | n | n
CCCn1cnc2c(c1=O)c1nc3ccccc3nc1n2CCc1ccccc1 | x | n | n | 4 | n | n
Cn1cnnc1SCC(=O)c1cc2ccccc2oc1=O | n | n | n | n | n | n
Cc1cc(=O)oc(C)c1C(=O)NCCCN1CCN(c2ccccc2F)CC1 | n | n | n | n | n | n
CCN(CC)c1ccc(-c2c(C#N)c(N)nc(OC)c2C#N)cc1 | x | n | n | 2.5 | n | n
CCOC(=O)C1=C(C)N=C2SC(CC)C(=O)N2C1c1ccc(OC(C)=O)c(OCC)c1 (centres undefined) | n | n | n | n | n | n
CN(C)c1oc(-c2ccco2)nc1C#N | x | n | n | 4 | n | n
COc1ccc(Cn2c(C)nc3c(c2=O)c2nc4ccccc4nc2n3Cc2ccco2)cc1 | n | n | n | n | n | n
SMILES | Spn DPM-DC inh | MK inhibit | NADH coupling | Autofluor 339 | Spn PMK inh | Abs 340nm
O=C(Nc1ccc2oc(-c3ccccc3)nc2c1)c1ccncc1 | n | n | n | n | n | n
CC(=O)c1ccccc1OCCn1nnc(-c2ccc(C)cc2)n1 | n | n | n | n | n | n
CCC(=O)Nc1nnc(Sc2ccc(N(C)C)cc2)s1 | + | n | n | n | n | n
O=C(CSc1nnc(-c2ccccc2)o1)Nc1ccccc1F | n | n | n | n | n | n
CCCCN(C)c1nc(-c2ccco2)c2c(c1C#N)CC(C)(C)OC2 | n | n | n | n | n | n
Cc1nc2oc3c(NCc4ccccn4)ncnc3c2c2c1COC(C)(C)C2 | + | n | n | n | n | n
NC(=O)CSc1nnc(COc2ccccc2)n1C1CCCCC1 | n | n | n | n | n | n
Cc1sc2nc3n(c(=O)c2c1C)Cc1ccccc1-3 | x | n | n | 3.7 | n | n
Nc1n[nH]c(S(=O)(=O)CCCc2ccccc2)n1 | n | n | n | n | n | n
Cc1cc(NC(=O)c2cc(C3CC3)on2)no1 | n | 57 | n | n | n | n
COC(=O)c1cc2c(=O)n3ccccc3nc2n(C)c1=N | x | n | n | 3.8 | n | n
CCOC(=O)CCc1nc2ccccc2[nH]c1=O | n | n | n | 2.21 | n | n
CN(C(=O)c1cccc(C#N)c1)c1nnc(-c2ccccn2)s1 | n | n | n | 2.1 | n | n
CC(=O)NCCc1cc2ccc(C)c(C)c2[nH]c1=O | n | n | n | n | n | n
O=C(Nc1nc2c(ccc3ccccc32)s1)c1ccco1 | n | n | n | 2.8 | n | n
Cc1nc2c(c(=O)n1CC1CCCO1)c1nc3ccccc3nc1n2CC(C)C (centres undefined) | n | n | n | n | n | n
N=c1oc2ccccc2cc1-c1nc2ccccc2c(=O)[nH]1 | n | n | n | n | n | n
O=C(NCc1ccc2c(c1)OCO2)C1CCCN1C(=O)Nc1cccc(Cl)c1 (centres undefined) | n | n | n | n | n | n
CC(C)C(=O)N1CCN(c2nc(-c3ccccc3)c3c(c2C#N)CCCC3)CC1 | x | n | n | 2.2 | n | n
CCCCNC(=O)CCCCCNS(=O)(=O)c1ccc(OC)cc1 | n | n | n | n | n | n
CN1CCN(c2nc3c(c(=O)n(C)c(=O)n3C)n2Cc2cccc3ccccc23)CC1 | n | + | n | n | n | n
O=C1CCC(C(=O)N(c2ccccc2)C2(C(=O)NC3CCCCC3)CCCCC2)N1 (centres undefined) | n | n | n | n | n | n
O=C(CSc1nnc(-c2ccco2)o1)N1c2ccccc2CCc2ccccc21 | n | n | n | n | n | n
CC1=CC(C)(C)Nc2cc(C)c(C)cc21 | n | n | n | 2.7 | n | n
CN(C)c1ccc(-c2nnc(-c3ccc(S(=O)(=O)C(F)F)cc3)o2)cc1 | n | n | n | n | n | n
SMILES | Spn DPM-DC inh | MK inhibit | NADH coupling | Autofluor 339 | Spn PMK inh | Abs 340nm
O=c1c2c(nc3cc(-c4ccccc4)[nH]n13)CCC2 | n | n | n | 3.4 | n | n
COc1cccc(Nc2ncnc3c2cnn3C)c1 | n | n | n | n | n | n
Nc1cccc2c1C(=O)N(c1ccccc1)C2=O | +[fluoresces] | n | n | 2.3 | n | n
Cc1cc(-n2c(=O)c(C#N)cc3c(=O)n4cccc(C)c4nc32)no1 | x | n | n | 4 | n | n
CCN(CC)c1ccc(-c2nn3c(-c4ccccc4OC)nnc3s2)cc1 | x | n | n | 3.6 | n | n
COCCNC(=O)c1ccc2c(c1)NC(=O)CS2 | n | n | n | n | 27 | n
